Results reported in PubChem BioAssay (Tox21).
“And” between values parts separate entries of the source, which are not always exact repeats. Equal entries are not always repeated. Inconclusive results are not listed. A call without a number means that no potency is given here. The source made the active and inactive calls. Unless noted, calls follow the shape of the dose curve; as a rule, active = well fitted curve in the direction sought with a large enough effect in the repeat runs; inconclusive = weak or mixed curves; inactive = no such curve, though single readings can be large; an effect the other way counts as inactive or inconclusive.

Assays:
[1] = molecular target: Aryl hydrocarbon receptor (Homo sapiens) (UniProt P35869); test: qHTS assay to identify small molecule that activate the aryl hydrocarbon receptor (AhR) signaling pathway (AID 743085); also: nearly all actives have a fitted effect of over 15% in size; also: potency is read from the fitted curve at half-maximal effect;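 as to activation: HG2L7.5c1 human HepG2 liver cells with stably integrated DRE-driven firefly reporter; series mostly up to about 70 µM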
Sequence of Aryl hydrocarbon receptor (Homo sapiens) (P35869 whole entry, looked up): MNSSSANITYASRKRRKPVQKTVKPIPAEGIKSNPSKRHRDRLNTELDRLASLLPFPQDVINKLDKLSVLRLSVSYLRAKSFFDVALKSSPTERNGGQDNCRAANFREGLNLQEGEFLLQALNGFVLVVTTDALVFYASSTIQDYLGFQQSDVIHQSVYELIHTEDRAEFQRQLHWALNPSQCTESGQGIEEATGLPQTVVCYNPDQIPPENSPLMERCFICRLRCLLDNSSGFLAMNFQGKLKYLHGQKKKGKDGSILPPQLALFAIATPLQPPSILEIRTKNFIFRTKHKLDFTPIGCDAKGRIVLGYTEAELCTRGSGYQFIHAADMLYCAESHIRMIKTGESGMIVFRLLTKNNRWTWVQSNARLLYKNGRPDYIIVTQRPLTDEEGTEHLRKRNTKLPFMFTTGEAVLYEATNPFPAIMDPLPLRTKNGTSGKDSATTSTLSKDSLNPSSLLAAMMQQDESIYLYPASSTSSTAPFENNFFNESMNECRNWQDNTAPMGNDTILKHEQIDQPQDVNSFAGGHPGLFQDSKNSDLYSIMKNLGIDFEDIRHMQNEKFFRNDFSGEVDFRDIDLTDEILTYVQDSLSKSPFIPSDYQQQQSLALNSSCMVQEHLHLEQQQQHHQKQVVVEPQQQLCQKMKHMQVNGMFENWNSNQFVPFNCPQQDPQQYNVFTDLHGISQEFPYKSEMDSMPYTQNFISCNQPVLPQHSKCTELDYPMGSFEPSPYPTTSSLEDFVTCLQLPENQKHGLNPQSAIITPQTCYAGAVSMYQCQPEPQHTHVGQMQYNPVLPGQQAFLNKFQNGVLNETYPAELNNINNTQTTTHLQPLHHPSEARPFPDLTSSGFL
Procedure, shortened: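 Steps: seed HepG2-AhR-luc cells; allow 5 h at 37C; pin-transfer test compound or vehicle; incubate 24 h at 37C; add viability dye (30 min, 37C) and read fluorescence; add luciferase substrate (30 min, RT) and read luminescence.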

[2] = qHTS assay to identify small molecule that activate the aryl hydrocarbon receptor (AhR) signaling pathway - cell viability counter screen (AID 743086); also: nearly all actives have a fitted effect of over 45% in size; also: potency is read from the fitted curve at half-maximal effect
Procedure, shortened: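 Cytotoxicity counter screen: CellTiter-Fluor signal (30 min, 37 C) in 4000 HepG2 cells/well carrying the DRE-luciferase reporter, following 24 h compound exposure at 37 C.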

[3] = molecular target: Peroxisome proliferator-activated receptor gamma (Homo sapiens) (UniProt P37231); test: qHTS assay to identify small molecule agonists of the peroxisome proliferator-activated receptor gamma (PPARg) signaling pathway (AID 743094; active = well fitted activation curve with a large enough effect in the signal ratio in the repeat runs, not every such curve was filed as active; the % refers to the signal ratio)
Sequence of Peroxisome proliferator-activated receptor gamma (Homo sapiens) (P37231 whole entry, looked up): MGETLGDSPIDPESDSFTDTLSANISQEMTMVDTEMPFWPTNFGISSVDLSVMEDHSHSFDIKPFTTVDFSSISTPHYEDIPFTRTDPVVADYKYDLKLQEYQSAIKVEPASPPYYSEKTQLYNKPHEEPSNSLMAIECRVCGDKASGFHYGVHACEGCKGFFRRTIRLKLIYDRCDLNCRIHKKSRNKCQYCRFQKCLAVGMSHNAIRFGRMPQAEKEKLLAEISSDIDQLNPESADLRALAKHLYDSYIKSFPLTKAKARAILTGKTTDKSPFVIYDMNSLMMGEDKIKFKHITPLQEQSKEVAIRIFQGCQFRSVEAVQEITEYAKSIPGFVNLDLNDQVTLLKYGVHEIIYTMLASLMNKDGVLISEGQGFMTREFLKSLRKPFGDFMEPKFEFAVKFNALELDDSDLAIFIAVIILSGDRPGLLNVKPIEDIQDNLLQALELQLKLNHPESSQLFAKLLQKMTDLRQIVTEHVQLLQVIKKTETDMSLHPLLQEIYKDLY
Procedure, shortened: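 Quantitative HTS agonist mode: stable HEK293H line with UAS-beta-lactamase reporter under PPARg control, 17 h compound exposure at 37C, fluorescence after 1 h FRET substrate loading at room temperature.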

[4] = molecular target: Peroxisome proliferator-activated receptor gamma (Homo sapiens) (UniProt P37231); test: qHTS assay to identify small molecule antagonists of the peroxisome proliferator-activated receptor gamma (PPARg) signaling pathway (AID 743191; calls by dose curve; also: series mostly up to about 63 µM; nearly all actives have a fitted effect of over 30% in size)
Procedure, shortened: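 Beta-lactamase reporter under UAS control in HEK293H PPARg-bla cells; compound treatment 17 h at 37C. Read-out: fluorescence intensity after 1 h room-temperature incubation with LiveBLAzer B/G FRET substrate.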

[5] = qHTS assay to identify small molecule antagonists of the peroxisome proliferator-activated receptor gamma (PPARg) signaling pathway - cell viability counter screen (AID 743194); settings: Potency: co-treated with 50 nM rosiglitazone; also: nearly all actives have a fitted effect of over 55% in size
Procedure, shortened: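 Viability was measured as CellTiter-Glo luminescence in GeneBLAzer PPARg UAS-bla HEK293H cells. These cells had been exposed 17 h at 37 C to compounds together with rosiglitazone at 50 nM final, with the beta-lactamase readout taken in the same wells.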

[6] = qHTS assay for small molecule agonists of the antioxidant response element (ARE) signaling pathway - cell viability counter screen (AID 743203; calls by dose curve; also: nearly all actives have a fitted effect of over 55% in size)
Procedure, shortened: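 Seeded at 2,000 cells/well, ARE-bla HepG2 cells were incubated 5 hrs before compound addition. After 16 hrs of treatment at 37C with 5% CO2, CellTiter-Glo reagent was added and luminescence read 30 min later.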

[7] = qHTS assay for small molecule activators of the heat shock response signaling pathway - cell viability counter screen (AID 743209); also: nearly all actives have a fitted effect of over 50% in size
Procedure, shortened: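 First, HSE-bla HeLa cells were seeded at 1500 cells/well and kept overnight at 37 C. Next, compounds were pinned in and incubated 5 h. After the FRET substrate step, CellTiter-Glo was added and luminescence read 30 min later.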

[8] = qHTS assay for small molecule activators of the heat shock response signaling pathway (AID 743210; active = well fitted activation curve with a large enough effect in the signal ratio in the repeat runs, with a control signal flat, not every such curve was filed as active; the % refers to the signal ratio; also: potency is read from the fitted curve at half-maximal effect;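 as to activation: HeLa cells with beta-lactamase reporter driven by heat shock elements; series mostly up to about 63 µM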)
Procedure, shortened: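 HeLa HSE-bla cells, overnight plating; cpd in DMSO 5 h, 37 C; LiveBLAzer B/G FRET substrate 2.5 h RT; fluorescence intensity read.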

[9] = qHTS assay to identify small molecule agonists of the peroxisome proliferator-activated receptor delta (PPARd) signaling pathway - cell viability counter screen (AID 743211); also: nearly all actives have a fitted effect of over 55% in size
Procedure, shortened: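 Viability of GeneBLAzer PPARd UAS-bla HEK293H cells was assessed after 17 h compound incubation at 37C, using CellTiter-Glo reagent added after the reporter read and luminescence recorded 30 min later.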

[10] = qHTS assay to identify small molecule antagonists of the peroxisome proliferator-activated receptor delta (PPARd) signaling pathway - cell viability counter screen (AID 743213); also: nearly all actives have a fitted effect of over 50% in size
Procedure, shortened: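 CellTiter-Glo was added to PPARd-bla HEK293H wells following 17 h compound treatment in the presence of 300 nM L165041. Luminescence was recorded after 30 min at room temperature.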

[11] = qHTS assay to identify small molecule agonists of the farnesoid-X-receptor (FXR) signaling pathway - cell viability counter screen (AID 743218); also: nearly all actives have a fitted effect of over 45% in size
Procedure, shortened: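 Cytotoxicity counter-screen run in parallel, same wells: FXR-UAS-bla HEK 293T cells dosed 16 h at 37 C, viability read by CellTiter-Glo luminescence after 30 min at room temperature.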

[12] = qHTS assay to identify small molecule antagonists of the farnesoid-X-receptor (FXR) signaling pathway - cell viability counter screen (AID 743221; active = well fitted cell-killing curve with a large enough effect in the repeat runs, not every such curve was filed as active; also: nearly all actives have a fitted effect of over 50% in size)
Procedure, shortened: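 Quantitative HTS of the Tox21 10K library run in parallel with the beta-lactamase reporter read. HEK 293T cells carrying a UAS-driven bla reporter got compound and 50 uM CDCA (final) for 16 h; ATP-based luminescence followed.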

[13] = molecular target: Vitamin D3 receptor (Homo sapiens) (UniProt P11473); test: qHTS assay to identify small molecule agonists of the vitamin D receptor (VDR) signaling pathway (AID 743222; calls by dose curve)
Sequence of Vitamin D3 receptor (Homo sapiens) (P11473 whole entry, looked up): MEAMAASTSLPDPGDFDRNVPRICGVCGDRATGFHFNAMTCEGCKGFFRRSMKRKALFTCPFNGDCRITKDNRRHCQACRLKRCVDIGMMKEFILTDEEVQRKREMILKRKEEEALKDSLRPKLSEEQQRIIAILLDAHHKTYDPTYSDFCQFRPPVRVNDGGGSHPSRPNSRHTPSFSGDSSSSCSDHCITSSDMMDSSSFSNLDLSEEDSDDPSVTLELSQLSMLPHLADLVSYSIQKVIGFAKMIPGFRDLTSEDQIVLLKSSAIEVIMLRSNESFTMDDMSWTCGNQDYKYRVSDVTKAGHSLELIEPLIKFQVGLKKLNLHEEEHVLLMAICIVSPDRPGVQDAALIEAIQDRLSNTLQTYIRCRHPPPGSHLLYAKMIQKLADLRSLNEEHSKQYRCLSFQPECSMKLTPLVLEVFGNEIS
Procedure, shortened: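 Quantitative HTS agonist-mode screen: compounds in DMSO were pin-transferred onto VDR-bla cells and incubated 16 h at 37C, 5% CO2. Reporter activity was detected with LiveBLAzer B/G FRET substrate after 2 h at room temperature.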

[14] = molecular target: Vitamin D3 receptor (Homo sapiens) (UniProt P11473); test: qHTS assay to identify small molecule antagonists of the vitamin D receptor (VDR) signaling pathway (AID 743223; active = well fitted inhibition curve with a large enough effect in the signal ratio in the repeat runs, not every such curve was filed as active; the % refers to the signal ratio)
Procedure, shortened: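 Fluorescence from LiveBLAzer B/G FRET substrate, read after 2 h at room temperature, reflects beta-lactamase reporter activity in VDR-bla cells treated 16 h at 37C with compounds and agonist 1alpha,25-dihydroxyvitamin D3 (3 nM final).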

[15] = qHTS assay to identify small molecule agonists of the vitamin D receptor (VDR) signaling pathway - cell viability counter screen (AID 743224); also: series mostly up to about 63 µM; nearly all actives have a fitted effect of over 50% in size
Procedure, shortened: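 Viability is measured in the same wells as the VDR-bla reporter assay: after 16 h compound treatment and 2 h substrate loading, CellTiter-Glo is added and luminescence read 30 min later.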

[16] = molecular target: Peroxisome proliferator-activated receptor delta (Homo sapiens) (UniProt Q03181); test: qHTS assay to identify small molecule agonists of the peroxisome proliferator-activated receptor delta (PPARd) signaling pathway (AID 743212; calls by dose curve)
Sequence of Peroxisome proliferator-activated receptor delta (Homo sapiens) (Q03181 whole entry, looked up): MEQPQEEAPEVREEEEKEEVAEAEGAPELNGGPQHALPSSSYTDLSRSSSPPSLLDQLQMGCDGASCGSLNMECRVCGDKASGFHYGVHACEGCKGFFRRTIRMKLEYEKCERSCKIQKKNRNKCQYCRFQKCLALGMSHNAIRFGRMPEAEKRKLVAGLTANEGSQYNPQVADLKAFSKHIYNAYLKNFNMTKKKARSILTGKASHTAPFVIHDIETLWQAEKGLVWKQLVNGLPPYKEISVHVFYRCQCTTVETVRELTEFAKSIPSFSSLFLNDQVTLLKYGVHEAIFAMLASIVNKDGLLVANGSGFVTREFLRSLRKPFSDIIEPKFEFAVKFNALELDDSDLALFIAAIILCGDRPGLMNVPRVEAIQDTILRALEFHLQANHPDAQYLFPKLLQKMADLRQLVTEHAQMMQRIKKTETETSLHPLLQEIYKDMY
Procedure, shortened: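 HEK293H PPARd-bla cells; 5 h preincubation 37 C/5% CO2; compound (DMSO) 37 C; LiveBLAzer B/G FRET substrate 2 h RT; fluorescence intensity.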

[17] = molecular target: Peroxisome proliferator-activated receptor delta (Homo sapiens) (UniProt Q03181); test: qHTS assay to identify small molecule antagonists of the peroxisome proliferator-activated receptor delta (PPARd) signaling pathway (AID 743215; active = well fitted inhibition curve with a large enough effect in the signal ratio in the repeat runs, not every such curve was filed as active; the % refers to the signal ratio;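 also: cells stimulated with agonist L165041 at 300 nM final during compound exposure; series mostly up to about 62 µM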)
Procedure, shortened: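 Inhibition of L165041-driven (300 nM final) PPARd signaling is scored in HEK293H UAS-bla cells. Exposure lasts 17 h at 37 C; beta-lactamase activity is then read by FRET substrate fluorescence after 2 h at room temperature.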

[18] = molecular target: Bile acid receptor (Homo sapiens) (UniProt Q96RI1); test: qHTS assay to identify small molecule antagonists of the farnesoid-X-receptor (FXR) signaling pathway (AID 743217; active = well fitted inhibition curve with a large enough effect in the signal ratio in the repeat runs, not every such curve was filed as active; the % refers to the signal ratio)
Sequence of Bile acid receptor (Homo sapiens) (Q96RI1 whole entry, looked up): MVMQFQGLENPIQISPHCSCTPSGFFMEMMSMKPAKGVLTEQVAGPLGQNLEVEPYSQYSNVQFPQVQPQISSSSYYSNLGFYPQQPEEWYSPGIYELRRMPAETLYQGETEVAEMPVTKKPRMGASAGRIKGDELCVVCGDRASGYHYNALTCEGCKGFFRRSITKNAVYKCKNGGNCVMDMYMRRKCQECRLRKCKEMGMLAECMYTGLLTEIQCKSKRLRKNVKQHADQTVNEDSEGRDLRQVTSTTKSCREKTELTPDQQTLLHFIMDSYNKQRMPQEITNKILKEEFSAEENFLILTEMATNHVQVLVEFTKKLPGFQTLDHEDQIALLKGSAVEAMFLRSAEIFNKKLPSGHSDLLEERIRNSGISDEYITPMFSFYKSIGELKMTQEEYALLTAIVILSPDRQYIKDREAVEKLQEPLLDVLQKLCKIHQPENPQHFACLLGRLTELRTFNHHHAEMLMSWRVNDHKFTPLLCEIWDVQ
Procedure, shortened: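 Antagonist mode against 50 uM (final) chenodeoxycholic acid stimulation in FXR-bla HEK 293T cells, 16 h at 37 °C. Inhibition detected as reduced beta-lactamase activity via LiveBLAzer B/G FRET fluorescence after 2 h at room temperature.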

[19] = molecular target: Bile acid receptor (Homo sapiens) (UniProt Q96RI1); test: qHTS assay to identify small molecule agonists of the farnesoid-X-receptor (FXR) signaling pathway (AID 743220; active = well fitted activation curve with a large enough effect in the signal ratio in the repeat runs, not every such curve was filed as active; the % refers to the signal ratio)
Procedure, shortened: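 Beta-lactamase reporter under UAS control in GeneBLAzer FXR HEK 293T cells (5000/well) measured with LiveBLAzer FRET substrate after 2 h at room temperature. Compound exposure lasted 16 h at 37C.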

[20] = qHTS assay for small molecule agonists of the antioxidant response element (ARE) signaling pathway (AID 743202; active = well fitted activation curve with a large enough effect in the signal ratio in the repeat runs, not every such curve was filed as active; the % refers to the signal ratio; also: potency is read from the fitted curve at half-maximal effect)
Procedure, shortened: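 Quantitative high-throughput format in HepG2 cells bearing an integrated ARE-beta-lactamase reporter. Compound exposure lasted 16 h at 37 C, and fluorescence was read 2 h after adding LiveBLAzer B/G substrate at room temperature.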

Structure (SMILES)	Potency [1]	Potency [2]	Potency [3]	Potency [4]	Potency [5]	Potency [6]	Potency [7]	Potency [8]	Potency [9]	Potency [10]	Potency [11]	Potency [12]	outcome [13]	Potency [14]	Potency [15]	outcome [16]	Potency [17]	Potency [18]	outcome [19]	Potency [20]
Cc1nc2ccccc2c(=O)n1-c1ccccc1Cl	inactive	47.5 µM (active)	inactive	inactive	inactive	inactive	inactive	inactive	inactive	inactive	inactive	inactive	inactive	inactive	inactive					
C[C@]12CC[C@H]3[C@@H](CCC4=CC(=O)CC[C@@H]43)[C@@H]1CC[C@@H]2OC(=O)CCc1ccccc1	inactive	inactive	inactive	inactive	inactive	inactive	inactive	inactive		inactive	inactive		inactive	inactive	inactive	inactive	inactive			
Cc1nc(N(C)C)nc(OC(=O)N(C)C)c1C	inactive	inactive	inactive	inactive	inactive	inactive		inactive	inactive	inactive	inactive	inactive	inactive	inactive	inactive	inactive	inactive	inactive	inactive	
COC1CC(=C(c2cccs2)c2cccs2)C[N+](C)(C)C1 (centres undefined)	inactive	inactive	inactive	inactive	inactive	inactive		inactive	inactive	inactive	inactive		inactive	inactive		inactive	inactive	inactive	inactive	
C=CCSSCC=C	inactive	inactive	inactive	inactive		inactive	inactive	inactive	inactive	inactive	inactive	inactive	inactive	inactive	inactive	inactive	inactive			inactive
Oc1cccc(Cl)c1	inactive	inactive	inactive	inactive	inactive	inactive	inactive				inactive	inactive	inactive	inactive	inactive			inactive	inactive	
OCCSSCCO	inactive	inactive	inactive		inactive	inactive	inactive	inactive	inactive	inactive	inactive	inactive	inactive		inactive	inactive	inactive	inactive	inactive	
c1ccc2sc(SNC3CCCCC3)nc2c1	23.7 µM (active) and 34 µM (active) and 30.6 µM (active)	inactive	inactive			inactive	inactive	13.3 µM (active)	inactive	inactive	inactive	inactive	inactive	inactive		inactive	inactive	inactive	inactive	9.69 µM (active)
CC[N+]1(C)CCCC(OC(=O)C(O)(c2ccccc2)c2ccccc2)C1 (centres undefined)	inactive	inactive	inactive		inactive	inactive	inactive	inactive	inactive	inactive	inactive	inactive		inactive	inactive	inactive	inactive			inactive
SCc1ccccc1	inactive	inactive	inactive			inactive	inactive	inactive		inactive	inactive		inactive	inactive	inactive	inactive	inactive	inactive	inactive	inactive
CCC1(CC)C(=O)NC(=O)NC1=O	inactive	inactive	inactive	inactive			inactive	inactive	inactive	inactive	inactive			inactive	inactive	inactive	inactive			
